A selection: hits, their analogues and other compounds. The true share with any hit is near 6.6%.
Bead autofluor: compound fluorescence in toxin protease inhibitor counterscreen. compound autofluorescence counterscreen, microsphere flow cytometry; hits give high values. fluorescence intensity (concentration not given with the values). hit rate 3.1% among 360,000. AID 624483; in the data active means fluorescence intensity above about 16000
Mtb FBA inh: inhibitors of M. tuberculosis fructose-bisphosphate aldolase; AID 588726; hit rate 2.3% among 360,000; inhibition, % at 1 µM; purified M. tuberculosis FBA, fluorescence read-out
Target sequence (P9WQA3 whole entry, looked up): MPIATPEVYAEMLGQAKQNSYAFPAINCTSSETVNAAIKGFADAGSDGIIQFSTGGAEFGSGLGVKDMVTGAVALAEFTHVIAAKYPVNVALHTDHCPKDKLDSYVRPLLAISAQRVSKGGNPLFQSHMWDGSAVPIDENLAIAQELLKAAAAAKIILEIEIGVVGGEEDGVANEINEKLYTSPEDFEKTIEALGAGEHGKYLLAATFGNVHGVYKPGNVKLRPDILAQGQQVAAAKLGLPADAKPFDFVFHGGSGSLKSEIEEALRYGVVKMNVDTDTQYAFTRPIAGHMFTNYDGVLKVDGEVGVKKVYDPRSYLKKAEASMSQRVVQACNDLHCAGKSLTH
Anthrax LF inh2: blocks Bacillus anthracis lethal factor protease | multiplex microsphere protease cleavage assay, LF | AID 588501 | hit rate 0.12% among 360,000 | inhibition, % at 10 µM; in the data active means inhibition above about 30%
GDH-TPI counter-1: GDH-TPI coupled enzyme inhibition counter-screen; GDH-TPI coupled enzyme counterscreen, NADH absorbance; inhibition, % at 4.8 µM; hit rate 1.2% among 360,000; AID 588335; in the data active means inhibition above about 30%
BoNT-A LC inh2: inhibitors of Botulinum neurotoxin A light chain protease; multiplex microsphere protease substrate cleavage, flow cytometry; inhibition, % at 10 µM; hit rate 0.17% among 360,000; in the data active means inhibition above about 30%
BoNT F protease: blocks Botulinum neurotoxin F light chain protease; hit rate 0.22% among 360,000; Multiplex microsphere protease cleavage assay, flow cytometry; inhibition, % at 10 µM; in the data active means inhibition above about 35%, passing the limit was not always enough
Mtb FBA inh conf: Mtb FBA inhibition, confirmed. purified M. tuberculosis FBA, fluorescence read-out. hit rate 78% among 5,600. shares compounds with Mtb FBA inh. AID 651616. inhibition, % at 1 µM
GDH-TPI counter-2: counter-screen for M. tuberculosis FBA inhibitors: GDH-TPI coupled enzyme inhibition. shares compounds with Mtb FBA inh. inhibition, % at 1 µM. hit rate 81% among 5,600. AID 652141. GDH-TPI coupled enzyme counterscreen, fluorescence; in the data active means inhibition above about 10%
GDH-TPI dose: GDH-TPI dose response counter-screen for Mtb FBA; AID 652145; IC50, µM; hit rate 79% among 170; shares compounds with Mtb FBA inh; GDH-TPI coupled enzyme assay, fluorescence, artifact counterscreen; call rule not given here
Hits are given with their value; i = inactive; ? = inconclusive; nt = no result shown; + = active, no number. Unless noted, no stated cut-off is given here; in the data, active means inhibition above about 27%; inactive means the rest.

SMILES | Bead autofluor | Mtb FBA inh | Anthrax LF inh2 | GDH-TPI counter-1 | BoNT-A LC inh2 | BoNT F protease | Mtb FBA inh conf | GDH-TPI counter-2 | others
C=CCOc1ccc2c(OC)c3ccoc3nc2c1OC | i | 87 | i | i | i | i | 40 | 28
COc1c(C)oc2cc(O)ccc2c1=O | i | 87 | i | i | i | i | 58 | 40
CCCNC(=O)C1(C)CCCN(C(=O)c2ccc(OC(F)F)cc2)C1 (centres undefined) | i | i | i | i | i | i | nt | nt
CCOC(=O)N1CCC(NC(=O)C2CCN(c3ccc(N4CCOCC4)nn3)CC2)CC1 | 23805 | 31 | i | i | i | i | 123 | 107
N#Cc1c(Cl)nc(Cl)c2c1CCN(Cc1ccccc1)C2 | i | 93 | i | i | i | i | + | +
O=C1CC(C(=O)Nc2ccccc2)C2(CCCCC2)O1 (centres undefined) | i | 50 | i | i | i | i | i | i
COc1ccc(-c2ccc3c(=O)cc(-c4ccsc4)oc3c2)cn1 | i | 48 | i | i | i | i | i | i
O=S(=O)(CCN1C=CC(C(F)(F)F)=NCC1)c1ccc(Cl)cc1Cl | nt | i | nt | i | nt | nt | nt | nt
CCCCC(=O)Nc1cccn2ncnc12 | i | i | i | i | i | i | nt | nt
CCN(CC)C(=O)Cn1cc(S(=O)(=O)CC(=O)NC2CCCCC2)c2ccccc21 | i | 33 | i | i | i | i | 99 | 83
COc1cc(C(=O)N(Cc2cccnc2)Cc2cc3cc4c(cc3[nH]c2=O)OCCO4)cc(OC)c1OC | 22318 | 28.1 | i | i | i | i | 110.3 | 87.2
O=S(=O)(c1ccc2ccccc2c1)N1CCN(S(=O)(=O)N2CCCCC2)CC1 | i | i | i | i | i | i | nt | nt
Cc1ccc(C(=O)Nc2cccc(C(=O)N3CCN(C)CC3)c2)cc1 | i | i | i | i | i | i | nt | nt
Cc1ccc2cc(-c3noc(C(C)(C)C)n3)c(=O)[nH]c2c1 | 22460 | 30.2 | i | i | i | i | 64.8 | 58.5
O=c1oc2ccc3ccccc3c2cc1-c1nnc(-c2ccccc2)o1 | i | 51 | i | i | i | i | 39 | 32
CCOC(=O)N1CCN(C(=O)Nc2cccc3ccccc23)CC1 | i | 31 | i | i | i | i | 170 | 156
O=C(Nc1cccc2ccccc12)N1CCN(Cc2ccccc2)CC1 | i | 33 | i | i | i | i | 96 | 74
C[C@H](CO)N1C[C@H](C)[C@@H](CN(C)Cc2ccc3c(c2)OCO3)Oc2ccc(NC(=O)Cn3cnnn3)cc2C1=O | i | i | i | i | i | i | nt | nt
C=CCN1C(=O)S/C(=C/c2ccsc2)C1=O | i | i | i | i | i | i | nt | nt
CCOc1ccc(C(C(=O)NCC2CCCO2)N(C(=O)c2snc(C(N)=O)c2N)c2ccccc2F)cc1 (centres undefined) | i | 52.7 | i | i | i | i | 61.7 | 50.5
CC(C)CN1C(=O)c2ccc(C(=O)Nc3c[nH]c(=O)[nH]c3=O)cc2C1=O | i | i | i | i | i | i | nt | nt
Fc1ccc(-c2nc(-c3cccs3)[nH]c2-c2ccc(F)cc2)cc1 | i | 50 | i | i | i | i | + | +
CCc1nnc(NS(=O)(=O)c2ccc(N3C(=O)C4CC=C(Cl)CC4C3=O)cc2)s1 (centres undefined) | ? | i | i | i | i | i | nt | nt
O=c1c(-c2ccc(Br)cc2)coc2c(CN3CCCCC3)c(O)ccc12 | i | 31 | i | i | i | i | i | i
CCOC(=O)N1CCC(NCCNC(=O)c2ccc(F)c(F)c2)CC1 | i | i | i | i | i | i | nt | nt
SMILES | Bead autofluor | Mtb FBA inh | Anthrax LF inh2 | GDH-TPI counter-1 | BoNT-A LC inh2 | BoNT F protease | Mtb FBA inh conf | GDH-TPI counter-2 | others
CN(c1ncc(C(F)(F)F)cc1Cl)n1cc(C(N)=O)c2ccccc2c1=O | i | i | i | i | i | i | nt | nt
O=S(=O)(Nc1ccc(-c2nc3ccccc3o2)cc1)c1ccccc1 | 23226 | 87 | i | 43 | ? | i | 131 | 110
CCn1cc(C(=O)NN)c(=O)c2cc(F)c(N3CCN(C)CC3)cc21 | i | i | i | i | i | i | nt | nt
COc1ccccc1-c1cc2ccccc2[nH]1 | i | 89.7 | i | i | i | i | 48.9 | 26.6
CCOC(=O)Cn1c2ccccc2n2nc(CCC(=O)O)c(=O)nc12 | i | 57.6 | i | i | i | i | i | i
CC1=CC2=NCC(O)CN2C=C1 (centres undefined) | i | 27.9 | i | i | i | i | i | i | GDH-TPI dose=9.31
